According to PubChem BioAssay (NCATS):
Inconclusive results are not listed. Entries that show only a call come without a potency. Activity calls are given as the source filed them. The call rests on the fitted dose curve; in most records, active means well fitted inhibition curve with a large enough effect; inconclusive means small, poorly fitted or top-dose-only effect; inactive means flat fitted curve, though single readings scatter.

These molecules were tested against Calcium and integrin-binding protein 1 (Homo sapiens) (UniProt Q99828) (assay: Primary qHTS for Identification of Calcium Integrin Binding Protein 1 (CIB1) Competitor (AID 1508620;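 further: GST tagged CIB1 binding a fluorescein labelled alphaIIb integrin peptide tracer; top concentration of the series differs between compounds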)). Settings: CIB1-GST / FITC-alphaIIb peptide fluorescence polarization; series mostly up to 114 µM.
Calcium and integrin-binding protein 1 (Homo sapiens), sequence (Q99828 whole entry, looked up): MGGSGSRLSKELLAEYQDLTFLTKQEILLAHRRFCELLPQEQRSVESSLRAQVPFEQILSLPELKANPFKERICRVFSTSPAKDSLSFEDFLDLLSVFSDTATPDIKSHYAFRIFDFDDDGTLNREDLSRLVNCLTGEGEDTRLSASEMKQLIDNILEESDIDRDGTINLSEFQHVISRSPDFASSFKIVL
How it was run: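 Fluorescence polarization competition: CIB1-GST (1 uM final) preincubated with compound 15 min at room temperature, then FITC-labeled alphaIIb peptide (100 nM final) added for another 15 min. Polarization read at Ex 480/Em 540.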

Structure (SMILES) | Potency
CC(=O)Nc1ccc(OCc2cccc(C3Nc4ccccc4C(=O)N3Cc3ccco3)c2)cc1 (stereo not drawn) | inactive
Cc1ccc(OCCn2c(CCNC(=O)CCN3CCCCC3)nc3ccccc32)cc1 | inactive
O=C(Nc1ccc(F)c(C(F)(F)F)c1)Nc1ccc(-c2ccncc2)s1 | inactive
CC(=O)N[C@H](C(=O)N[C@@H](C)C(=O)N[C@H](C#N)CC(=O)O)C(C)C | inactive
COc1ccc(C2c3c(ncn(CCCc4ccccc4)c3=N)Oc3ccc4ccccc4c32)cc1OC (stereo not drawn) | inactive
Cn1nnnc1Sc1ncnc2scc(-c3ccccc3F)c12 | inactive
CNc1nc(-c2cccc3ccccc23)ccc1C#N | inactive
Nc1cccc([S+](=O)([O-])N2CCCN([S+](=O)([O-])c3cccc(N)c3)CC2)c1 | inactive
COc1cc(O)c(C(CC(=O)N2C[C@H](C)C[C@H](C)C2)c2ccc3c(c2)OCO3)c(OC)c1 (stereo partly drawn) | inactive
c1nc(NCCCN2CCCCC2)c2cc(-c3ccc4c(c3)OCO4)ccc2n1 | inactive
COc1ccc(C2Nc3ccccc3C(=O)N2Cc2ccccc2)cc1COc1ccc(NC(=O)c2ccccc2)cc1 (stereo not drawn) | inactive
COc1cccc(CNc2ccc(S(=O)(=O)Nc3nc(C)cs3)cc2)c1O | inactive
C[C@@H]1CN(S(=O)(=O)c2c(F)cccc2F)CCN1S(=O)(=O)c1ccc2c(c1)OCCO2 | inactive
Cc1cc(C)nc(NC(=S)N2CCN(c3cccc(Cl)c3Cl)CC2)c1 | inactive
C/C=C\C1=CCCC1Nc1ncnc2ccc(-c3c(C)noc3C)cc12 (stereo not drawn) | inactive
O=C(/C=C/c1cccnc1)Nc1cccc([S+](=O)([O-])Nc2ccccc2F)c1 | inactive
O=C(O)c1ccc(-n2cccc2/C=C2\SC(=O)N(Cc3ccccc3Cl)C2=O)cc1 | inactive
CC(=O)Nc1sc2c(c1-c1ccccc1)CCN(C(=O)OC(C)(C)C)C2 | inactive
CS(=O)(=O)c1ccc(C(=O)OCC#CCSc2nnc(-c3cccc4ccccc34)o2)cc1 | inactive
CC(=O)c1ccc(N2CCN(S(=O)(=O)c3ccc4c(c3)C(=O)OC4)CC2)cc1 | inactive
Cc1cc(C=CC#N)cc(C)c1Nc1nc(Nc2ccc3scnc3c2)c2[nH]cnc2n1 | inactive
CC(=O)c1ccc(N2CCN(S(=O)(=O)c3cc4c(cc3Cl)NC(=O)C4)CC2)cc1 | inactive
Clc1ccc(CSc2nc3ncc(Br)cc3[nH]2)cc1 | inactive
